From PubChem BioAssay AID651815 (National Center for Advancing Translational Sciences (NCATS), 2012)
Several values for one entry are separate records, joined by “and”; a condition that tells them apart may be missing. Equal values may be shown once. The whole screen tested about 2,100 compounds, of which about 1,100 (52%) were called active. Inconclusive results (about 29%) are left out. The set was probably picked from earlier hits. Some of the results follow. Unmarked numbers belong to inactive results. Calls come from the whole dose curve; as a rule, active = well fitted inhibition curve with a large enough effect; inconclusive = small, poorly fitted or top-dose-only effect; inactive = no such curve, though single readings can be large or run the other way.

target: DNA dC->dU-editing enzyme APOBEC-3F (Homo sapiens) (UniProt Q8IUX4); test: qHTS for inhibitors of Vif-A3F interactions: Cherry picks counterscreen; settings: HeLa A3F-eYFP/Vif cells, eYFP fluorescence, 24 h; series mostly up to 46.1 µM; activity, negative = inhibitor: at the top concentration; note: nearly all actives have a fitted effect of over 65% in size
Sequence (Q8IUX4 whole entry, looked up): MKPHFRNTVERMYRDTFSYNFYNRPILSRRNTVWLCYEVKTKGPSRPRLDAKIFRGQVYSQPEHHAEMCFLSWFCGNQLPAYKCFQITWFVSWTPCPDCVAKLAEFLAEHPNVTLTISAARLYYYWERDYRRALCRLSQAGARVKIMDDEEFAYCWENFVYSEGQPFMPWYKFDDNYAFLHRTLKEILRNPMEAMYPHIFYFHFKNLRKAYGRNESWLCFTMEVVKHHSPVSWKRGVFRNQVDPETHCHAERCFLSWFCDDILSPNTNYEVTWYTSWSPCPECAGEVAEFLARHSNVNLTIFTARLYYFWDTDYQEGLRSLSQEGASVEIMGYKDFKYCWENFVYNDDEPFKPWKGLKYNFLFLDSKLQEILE
Procedure, shortened: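 Rescue of Vif-driven A3F-eYFP degradation read as cellular eYFP fluorescence after 24 h compound exposure (several concentrations) in stable HeLa cells; MG132 (2 mM stock) as positive control.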
% is set by controls: 0 for no effect and ±100 for the full control effect; potency is the fitted concentration of half-maximal effect.

| Structure (SMILES) | activity, negative = inhibitor | Potency |
| --- | --- | --- |
| S=c1[nH]cnc2sc(-c3ccccc3)cc12 | 8.41% | – |
| CN(C)c1ccc(/C=C/c2ccnc3ccccc23)cc1O | – | 18.4 µM (active) |
| CCCN(CCC)c1ccc(/C=C/c2ccnc3ccccc23)cc1 | – | 20.6 µM (active) |
| CC(=O)c1c(C)oc2c1cc(NS(=O)(=O)c1ccc(Br)cc1)c1ccccc12 | – | 2.91 µM (active) |
| CC(=O)Nc1ccc(S(=O)(=O)N2c3ccccc3C(C)=CC2(C)C)cc1 | – | 2.23 µM (active) |
| CC12CC3CC(C)(C1)CC(C(=O)NC(=S)N1CCOCC1)(C3)C2 | -2.22% [at 36.9 µM] | – |
| Oc1cccc(Nc2nc(O)c(/C=C3\C=Nc4ccccc43)s2)c1 | – | 20.6 µM (active) |
| COc1ccc(-n2c(O)c(/C=N/NS(=O)(=O)c3cccc([N+](=O)[O-])c3)c3ccccc3c2=O)cc1OC | – | 14 µM (active) |
| N#C/C(=C\c1cccnc1)c1nc2ccccc2[nH]1 | – | 14 µM (active) |
| CN(C)C(=O)c1cccc(-c2cnc3c(NC=O)cc(-c4ccccc4F)cn23)c1 | 1.13% [at 36.9 µM] | – |
| Cc1ccc(N2C(=O)[C@@H]3[C@H](C2=O)[C@H]2C=C(C(=O)c4ccccc4)C=CN2[C@@H]3C(=O)c2ccc(Cl)cc2)cc1 | -18.4% | – |
| COc1cc2c3nnc(-c4ccc(F)cc4)c-3cn(Cc3ccccc3F)c2cc1OC | – | 16.4 µM (active) |
| CCOc1ccc(-n2nnnc2SCC(=O)c2ccccc2)cc1 | – | 15.8 µM (active) |
| COc1ccc(C(=O)Nc2sc3c(c2C#N)CCN(C(C)=O)C3)cc1 | – | 9.94 µM (active) |
| CCOc1ccc(N(C)c2ccc(/C=C3/SC(=S)NC3=O)cc2)cc1 | – | 15.8 µM (active) |
| COCCOC(=O)c1[nH]c2c(c1C)C(=O)CC(c1ccccc1)C2 (stereo not drawn) | – | 1.77 µM (active) |
| O=C(NCCN1C(=O)S/C(=C\c2ccc(OC(F)F)cc2)C1=O)c1cnccn1 | – | 7.04 µM (active) |
| CN(C)CCCN(C(=O)/C=C/c1cccs1)c1nc2ccc(F)cc2s1 | -13.7% | – |
| Oc1ccc(C2=NNC(=NCc3ccc4c(c3)OCO4)SC2)c(O)c1 | – | 4.98 µM (active) |
| COc1cc(-c2cnc3c(NC(C)=O)cc(-c4ccccc4CN(C)C)cn23)cc(OC)c1OC | – | 12.5 µM (active) |
| COc1ccc(C(=O)NC2CCCc3ccccc32)cc1[N+](=O)[O-] (stereo not drawn) | – | 8.86 µM (active) |
| COc1ccc2c(c1)c1nc3ccccc3nc1n2Cc1ccc(OC)c(OC)c1 | – | 18.4 µM (active) |
| CCOC(=O)C(C)Oc1cccc2c(=O)n(CC(=O)NCc3ccco3)ccc12 (stereo not drawn) | – | 3.14 µM (active) |
| C/C(CCC(C)C)=N\NC(=S)NCc1ccccc1 | 0.97% | – |
| O=c1[nH]c(-c2cccnc2)nc2sc(-c3ccccc3)cc12 | – | 4.44 µM (active) |

| Structure (SMILES) | activity, negative = inhibitor | Potency |
| --- | --- | --- |
| COc1ccccc1N1CCN(C(=O)c2cc(=O)c3cc(C)cc(C)c3o2)CC1 | – | 0.125 µM (active) |
| Fc1ccc(CNc2nc3ccc(Cl)cc3n3nnnc23)cc1 | – | 6.51 µM (active) |
| COc1cc(/C=C2\C(=N)N3N=C(S(C)(=O)=O)SC3=NC2=O)ccc1OC(=O)c1ccco1 | 29.8% | – |
| CCCCN(CCCC)S(=O)(=O)c1ccc(C(=O)Nc2sc3c(c2C(N)=O)CCN(CC)C3)cc1 | – | 25.9 µM (active) |
| CC(=O)Nc1ccc(-c2ccnc3c2CC(C(=O)NCc2cccc(Cl)c2)O3)cc1 (stereo not drawn) | – | 3.53 µM (active) |
| CC(=O)N/N=C/c1cc(C(C)(C)C)cc(/C=N/NC(C)=O)c1O | – | 23.1 µM (active) |
| C/C(=N\NC(N)=S)C12CC3CC(CC(C3)C1)C2 | -4.36% [at 36.9 µM] | – |
| CCN1/C(=C/C=C2/SC(=Nc3cccc4ncccc34)N(C)C2=O)Sc2ccccc21 | – | 2.31 µM (active) |
| CCCN1CCc2c(sc(NC(=O)c3ccc(S(=O)(=O)N(C)c4ccccc4)cc3)c2C(N)=O)C1 | – | 23.1 µM (active) |
| Cn1c(=O)[nH]c(=O)c2c1nc(Br)n2Cc1cccc(Br)c1 | – | 9.94 µM (active) |
| Brc1ccc2c(c1)C(c1cccnc1)=NNC(c1cccs1)=N2 | – | 14 µM (active) |
| CC(=O)c1cccc(-c2ccnc3c2CC(C(=O)NCc2ccco2)O3)c1 (stereo not drawn) | – | 1.98 µM (active) |
| Cc1ccc(C)c2nc3sc(C(=O)N4CCOCC4)c(N)c3cc12 | – | 15.8 µM (active) |
| CN1C(=O)/C(=C/c2ccccc2OCc2ccc(F)cc2)N(C)C1=S | -14.7% | – |
| CC(C)(C)NC(=S)N/N=C\c1ccc(-c2ccc([N+](=O)[O-])cc2)o1 | – | 18.4 µM (active) |
| C[C@H]1CN([C@@H](C)CO)C(=O)Cc2cc(NC(=O)CCC(F)(F)F)ccc2O[C@H]1CN(C)S(=O)(=O)c1ccc(F)cc1 | – | 12.5 µM (active) |
| Cc1cccc(-c2noc(-c3ccc(NCc4ccco4)c([N+](=O)[O-])c3)n2)c1 | – | 14.6 µM (active) |
| Cc1ccccc1OCC(=O)NNC(=O)Nc1ccc(Cl)cc1 | – | 4.98 µM (active) |
| COC(=O)c1ccc(NC(=O)CC2Nc3cc(C)c(C)cc3NC2=O)cc1 (stereo not drawn) | – | 9.2 µM (active) |
| N#Cc1c(C(F)(F)F)cc(-c2cccs2)nc1SCC(=O)Nc1cccc(C(F)(F)F)c1 | – | 20.6 µM (active) |
| CCCN1CCC(=NNc2ccc(S(=O)(=O)N3CCOCC3)cc2[N+](=O)[O-])CC1 | – | 3.96 µM (active) |
| CCOC(=O)c1c(CC(C)C)csc1/N=C/C1C(=O)CCCC1=O | -3.7% | – |
| CC(C)OC(=O)c1cc(C(=O)c2cc(F)ccc2O)coc1=N | – | 20.6 µM (active) |
| COc1cc(-c2cc(NC=O)c3ncc(-c4ccc(C(C)=O)cc4)n3c2)cc(OC)c1OC | – | 17.7 µM (active) |
| Cc1ccccc1C1CC(c2cccs2)=NN1S(C)(=O)=O (stereo not drawn) | -23.5% | – |

| Structure (SMILES) | activity, negative = inhibitor | Potency |
| --- | --- | --- |
| CC(C)COc1ccc(C(=O)N/C(=C/c2cccc([N+](=O)[O-])c2)C(=O)O)cc1 | -5.47% [at 36.9 µM] | – |
| C=CCN1C(=O)/C(=C2/Sc3ccc(OC)cc3N2CC)SC1=S | – | 13 µM (active) |
| O=C(NC1C/C(=N/O)c2cc3c(cc21)OCO3)C(F)(F)F (stereo not drawn) | 11.8% | – |
| CC1C/C(=N\NC(N)=S)c2cc(Cl)ccc2S1 (stereo not drawn) | 6.56% | – |
| CC(C)Cn1c(N)c(C(=O)COC(=O)c2ccc([N+](=O)[O-])o2)c(=O)n(C)c1=O | -5.06% [at 36.9 µM] | – |
| COc1cccc(-c2cnc3c(NC=O)cc(-c4cc(OC)c(OC)c(OC)c4)cn23)c1 | – | 15.8 µM (active) |
| CC1CC(C)CN(CC(=O)c2c[nH]c3ccccc23)C1 (stereo not drawn) | – | 20.6 µM (active) |
| COc1ccc(S(=O)(=O)Nc2cccc(-c3ccc4nncn4n3)c2)cc1 | – | 3.14 µM (active) |
| CCOc1cc(C)nc(NCc2ccccc2)n1 | -25.2% [at 36.9 µM] | – |
| CNCC(O)Cn1c2c(c3ccccc31)CCCC2 (stereo not drawn) | -7.5% [at 36.9 µM] | – |
| CCOC(=O)N1CCC(Nc2nc3ccccc3n3nnnc23)CC1 | – | 18.4 µM (active) |
| CC[N+](C)(C(=O)O)/C(=C\c1ccccc1)c1ccnc2ccccc12 (stereo not drawn) | – | 18.4 µM (active) |
| COc1ccccc1N1CCN(C(=O)c2ccc3ncsc3c2)CC1 | -27% [at 36.9 µM] | – |
| CCOC(=O)c1ccc(NC(=O)CSc2nc(-c3ccc(OC)cc3)cc(C(F)(F)F)c2C#N)cc1 | – | 23.1 µM (active) |
| CC(=O)Nc1sc2c(c1-c1nc3ccccc3s1)CCN(C(C)C)C2 | – | 3.26 µM (active) |
| CC1(C)CCN2CCC(C)(C)c3c(O)ccc1c32 | – | 14 µM (active) |
| O=C1CCCN1c1ccc(S(=O)(=O)Nc2ccc3c(c2)OCCO3)cc1 | – | 3.96 µM (active) |
| COCCN1C(=O)/C(=C/c2ccc(N3CCCC3)cc2)SC1=S | – | 5.17 µM (active) |
| N#CC(C#N)=C1C=C2C=C(N3CCOCC3)CCC2CC1 (stereo not drawn) | 24.4% | – |
| N#Cc1c(C(F)(F)F)cc(-c2ccccc2)nc1SCc1nc(N)nc(N2CCOCC2)n1 | – | 16.4 µM (active) |
| Cc1ccc(N=Cc2c(O)n(-c3nccs3)c(=O)c3ccccc23)c(C)c1 | -8.48% | – |
| COc1cc(NC(=O)C2=C(N3CCOCC3)/C(=C\c3ccc(N(C)C)cc3)CCC2)cc(OC)c1OC | – | 5.59 µM (active) |
| O=C(CSc1n[nH]c(-c2ccccn2)n1)Nc1ccc(Cl)cc1 | 28.8% | – |
| Cc1cccc2cc3c(N)c(C(=O)N4CCOCC4)sc3nc12 | – | 16.4 µM (active) |
| CCOc1ccc(CNC(=O)c2ccccc2NC(=O)c2nsc3ccccc23)cc1 | – | 16.4 µM (active) |

| Structure (SMILES) | activity, negative = inhibitor | Potency |
| --- | --- | --- |
| COc1cc2c3nnc(-c4ccc(F)cc4)c-3cn(Cc3ccc(C)cc3)c2cc1OC | – | 15.8 µM (active) |
| C1=Cc2ccccc2/C1=C\c1cc2c3c(c1)CCCN3CCC2 | – | 16.4 µM (active) |
| Cc1cccc2c(=O)n3c(cc12)-c1[nH]c2ccccc2c1CC3 | – | 16.4 µM (active) |
| Cc1csc(NC(=O)CCC(=O)N(CC(=O)NC2CCCC2)Cc2ccccc2)n1 | 3.75% | – |
| Nc1nc2n[nH]nc2c(=O)[nH]1 | – | 9.2 µM (active) and 3.96 µM (active) |
| COc1ccc(-c2n[nH]c3c2CN(C(=O)c2ccc(OC)c(OC)c2)CC3)cc1 | – | 4.44 µM (active) |
| CC(C)C1C(=O)N(Cc2cn(CCC3OCCCO3)nn2)CCS(=O)(=O)N1Cc1ccc(-c2cccc(CO)c2)cc1 (stereo not drawn) | -8.31% [at 36.9 µM] | – |
| O=C1/C(=C\c2cc([N+](=O)[O-])ccc2O)SC(=S)N1Cc1ccc(Cl)cc1 | – | 9.2 µM (active) |
| COc1cccc(N2CC(O)=C(c3nc4ccccc4s3)C2=N)c1 | – | 7.9 µM (active) |
| Cc1c(=O)n(OCc2ccc(Cl)cc2)c2ccccc2[n+]1[O-] | -16.2% [at 36.9 µM] | – |
| O=C(/C=C/c1ccc([N+](=O)[O-])o1)NNC(=O)c1ccc(F)cc1 | – | 2.8 µM (active) |
| COc1cc(/C=C2/SC(=Nc3ccc(O)cc3)NC2=O)ccc1O | – | 13 µM (active) |
| Cn1cccc1/C=C1\CC(C(C)(C)C)C/C(=C\c2cccn2C)C1=O (stereo not drawn) | – | 1.3 µM (active) |
| COc1cc(C2Nc3ccc4ncccc4c3C3=C2C(=O)CCC3)ccc1O (stereo not drawn) | – | 7.04 µM (active) |
| O=C(Nc1nnc(-c2ccc3c(c2)CCCC3)o1)c1c(F)cccc1F | 10.7% | – |
| Cn1nnnc1SCCNCc1cc(Br)ccc1OCc1ccccc1Cl | -13.7% | – |
| CCOc1cc(/C=C(\C#N)c2nc(-c3cccs3)c(NC(C)=O)s2)ccc1O | 39.2% | – |
| CC(=O)c1ccc2cccc3c2c1N=CN3C | – | 12.5 µM (active) |
| CCCNc1c(F)c(F)c2c(C)c3ccccc3nc2c1F | – | 15.8 µM (active) |
| Cc1ccc(C)c(Nc2nn3c(=O)c4ccc(C(=O)NCc5cccs5)cc4nc3s2)c1 | – | 20.6 µM (active) |
| CSc1nc(N)c(C#N)c(-c2ccccc2Cl)c1C#N | -26.6% [at 36.9 µM] | – |
| O=C1c2ccccc2C(=O)c2c(/C=C/N3CCCCC3)ccnc21 | – | 18.4 µM (active) |
| CCCCN1C(=O)C2Cc3c([nH]c4ccccc34)CN2C1=S (stereo not drawn) | – | 15.8 µM (active) |
